# From PubChem BioAssay (NCATS)
# Results filed as inconclusive are left out. Calls of active or inactive are those of the source. The call rests on the fitted dose curve; in most records, active means well fitted curve in the direction sought with a large enough effect; inconclusive means small, poorly fitted or top-dose-only effect, or another doubt; inactive means no such curve, though single readings can be large; an effect the other way counts as inactive or inconclusive. Square brackets hold non-standard residues; d marks the D form. Peptide text beside a SMILES is read from it. ξ: configuration not given here. ξL = CC(C)CC(N)C(=O)O
# Test: HPAF-II 12hr Apoptosis Induction qHTS against the NCATS CANVASS Library (AID 1347358)
# Conditions: HPAF-II caspase-3/7 Caspase-Glo luminescence; series mostly up to 46.1 µM; caspase activation: at the top concentration
# In short: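 HPAF-II cells, 500/well in DMEM + 10% FBS, exposed 12 hours at 37 degrees C to compound (11-point). Caspase-Glo 3/7 added for 15 min at room temperature; luminescence reflects caspase-3/7 activity.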
# Further: 0% is about no effect.
Compound,caspase activation,Potency
O[C@H]1C=C2[C@H]3CN(Cc4cc5c(cc43)OCO5)[C@H]2C[C@@H]1O,-3.81% (inactive),
CC[C@@H](c1cc(OC)c(OC)cc1OC)[C@H](C)[C@@H](/C(C)=C/c1cc(OC)c(OC)cc1OC)c1cc(OC)c(OC)cc1OC,,inactive
C/C=C/c1cc2c(c(=O)o1)C(=O)[C@@H](O)[C@H](C)O2,4.74% (inactive),
CC[C@@H](C)[C@H]1NC(=O)C(CC(C)C)NC(=O)[C@@H](CC(C)C)NC(=O)[C@H](Cc2c[nH]c3ccccc23)NC(=O)CNC(=O)[C@@H](CC(N)=O)NC1=O (stereo partly drawn) (cyclo(GW[dL][ξL][dI][dN])),-3.81% (inactive),
CN1CCc2cc3c(c4c2C1(C)C(=O)c1cc(O)ccc1-4)OCO3 (centres undefined),7.56% (inactive),
COc1cc2c(cc1OC)[C@@H](c1ccc3c(c1)OCO3)C(C)[C@@H](C)C2=O (some centres undefined),3.81% (inactive),
CC(C)[C@@H]1CC(=O)c2coc3c2[C@H]1C[C@@H](C)C3=O,1.16% (inactive),
COc1cc2oc3ccccc3c(=O)c2cc1OC,-4.42% [at 91.4 µM] (inactive),
COC(=O)[C@@]1(C)CCC[C@]2(C)c3cc(OC)ccc3CC[C@@H]12,3.72% (inactive),
COc1cc2ccc(=O)oc2c(O)c1O[C@@H]1O[C@H](CO)[C@@H](O)[C@H](O)[C@H]1O,3.64% [at 27.5 µM] (inactive),
O=C1CCC(=O)N(O)CCCCCNC(=O)CCC(=O)N(O)CCCCCNC(=O)CCC(=O)N(O)CCCCCN1,-0.458% (inactive),
C=C1C[C@H]2O[C@@H]3[C@@H]4[C@H](CC[C@@](C)(O)[C@@H]42)[C@H](C)COC3(C)[C@@H](OC(=O)CCCCCCC)C[C@H]1O (some centres undefined),1.36% (inactive),
CC1=C(C)C(=O)OC(C(C)C2(O)CCC3C4C5OC5C5(O)CC=CC(=O)C5(C)C4CCC32C)C1 (centres undefined),-2.33% (inactive),
COc1cc(C2C3=C(Cc4cc5c(cc42)OCO5)C(=O)OC3)cc(OC)c1OC (centres undefined),5.96% (inactive),
CO[C@@H]1[C@H](O)[C@@H](C)O[C@@H](OC[C@@H]2C(C)OC(=O)/C=C/[C@H](C)C(O[C@@H]3O[C@H](C)CC4(OC(=O)O[C@@H]4C)C3O)[C@@H](C)CC(C)C(=O)/C=C/[C@H]3OC23)[C@@H]1OC (some centres undefined),4.15% (inactive),
C=C[C@@](C)(O)CC[C@@H]1[C@@]2(C)CCCC(C)(C)[C@@H]2CC[C@@]1(C)O,-1.48% (inactive),
COc1ccc([C@@H]2c3cc4c(cc3C(=O)[C@H](C)C2C)OCO4)cc1OC (some centres undefined),3.86% (inactive),
C/C(=C\[C@H](C)C(=O)C[C@H](O)CC1CC(=O)NC(=O)C1)[C@@H]1OC(=O)CCCC/C=C/[C@@H](O)C[C@@H]1C,3.21% (inactive),
CC1=C[C@H]2[C@H]3C(=O)C(c4ccc(O)cc4)=C[C@@]3(c3ccc(O)cc3)[C@@H]1C(=O)[C@]2(C)O,-3.05% (inactive),
C=C1C(=O)O[C@H]2[C@H]1CCC(C)=C1CC[C@@](C)(O)[C@@H]12,2.99% (inactive),
C/C(=C\[C@H](C)C(=O)/C=C/CC1CC(=O)NC(=O)C1)[C@@H]1OC(=O)CCCC/C=C/[C@H](O)[C@@H](O)[C@@H]1C,4.28% (inactive),
C[C@H](c1cnc(N)[nH]1)c1ccc(O)c2[nH]cc(-c3cnc(-c4c[nH]c5ccccc45)c(=O)[nH]3)c12,-2.51% (inactive),
COc1ccc([C@@H]2c3cc4c(cc3C[C@H](C)C2C)OCO4)cc1OC (some centres undefined),-4.66% (inactive),
C[C@H]1CCC2(OC1)O[C@H]1C[C@H]3[C@@H]4CC(=O)[C@]5(O)C[C@H](O)CC[C@@]5(C)[C@H]4CC[C@@]3(C)[C@H]1[C@H]2C (some centres undefined),2.38% (inactive),
C/C1=C/[C@@H](C)[C@H](O)C/C=C/CC/C=C/C(=O)O[C@@H]1[C@H](C)C(=O)CCCC1CC(=O)NC(=O)C1,-4.82% (inactive),
C=C1C[C@H]2O[C@@H]3[C@@H]4[C@H](CC[C@@](C)(O)[C@@H]42)[C@H](C)COC3(C)[C@@H](OC(=O)CCCCCCC)CC1=O (some centres undefined),18.8% (inactive),

# Test: HEK293 24hr Apoptosis Induction qHTS against the NCATS CANVASS Library (AID 1347359)
# Conditions: HEK293 caspase-3/7 activation, Caspase-Glo luminescence; series mostly up to 46.1 µM; activation: at the top concentration
# In short: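 HEK293 cells (500/well, DMEM + 10% FBS) were exposed to compounds in an 11-point series for 24 hours at 37 degrees C, then caspase-3/7 activity was read by Caspase-Glo DEVD luciferase luminescence after 15 min.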
Compound,activation,Potency
O[C@H]1C=C2[C@H]3CN(Cc4cc5c(cc43)OCO5)[C@H]2C[C@@H]1O,-3.95% (inactive),
CC[C@@H](c1cc(OC)c(OC)cc1OC)[C@H](C)[C@@H](/C(C)=C/c1cc(OC)c(OC)cc1OC)c1cc(OC)c(OC)cc1OC,,inactive
CC[C@@H](C)[C@H]1NC(=O)C(CC(C)C)NC(=O)[C@@H](CC(C)C)NC(=O)[C@H](Cc2c[nH]c3ccccc23)NC(=O)CNC(=O)[C@@H](CC(N)=O)NC1=O (stereo partly drawn) (cyclo(GW[dL][ξL][dI][dN])),-2.7% (inactive),
COc1cc2oc3ccccc3c(=O)c2cc1OC,-4.62% [at 91.4 µM] (inactive),
COC(=O)[C@@]1(C)CCC[C@]2(C)c3cc(OC)ccc3CC[C@@H]12,3.24% (inactive),
COc1cc2ccc(=O)oc2c(O)c1O[C@@H]1O[C@H](CO)[C@@H](O)[C@H](O)[C@H]1O,2.26% [at 27.5 µM] (inactive),
CC[C@H]1[C@@H](C)[C@@H](c2cc(OC)c(OC)cc2OC)[C@H](C)[C@@H](c2cc(OC)c(OC)cc2OC)[C@@]12C=C(OC)C(=O)C=C2OC,-0.591% (inactive),
O=C1CCC(=O)N(O)CCCCCNC(=O)CCC(=O)N(O)CCCCCNC(=O)CCC(=O)N(O)CCCCCN1,-1.48% (inactive),
C=C1C[C@H]2O[C@@H]3[C@@H]4[C@H](CC[C@@](C)(O)[C@@H]42)[C@H](C)COC3(C)[C@@H](OC(=O)CCCCCCC)C[C@H]1O (some centres undefined),1.42% (inactive),
C[C@H](CCC(O)C(C)(O)CO)[C@@]1(O)CC[C@@]2(C)C3=C(CC[C@@]21C)[C@@]1(C)CCC(OC(=O)CCC(=O)O)C(C)(C)[C@@H]1CC3 (some centres undefined),3.4% (inactive),
COc1cc(C2C3=C(Cc4cc5c(cc42)OCO5)C(=O)OC3)cc(OC)c1OC (centres undefined),6.86% (inactive),
C=C[C@@](C)(O)CC[C@@H]1[C@@]2(C)CCCC(C)(C)[C@@H]2CC[C@@]1(C)O,-7.51% (inactive),
COc1ccc([C@@H]2c3cc4c(cc3C(=O)[C@H](C)C2C)OCO4)cc1OC (some centres undefined),-1.63% (inactive),
CC1=C[C@H]2[C@H]3C(=O)C(c4ccc(O)cc4)=C[C@@]3(c3ccc(O)cc3)[C@@H]1C(=O)[C@]2(C)O,0.74% (inactive),
C=C1C(=O)O[C@H]2[C@H]1CCC(C)=C1CC[C@@](C)(O)[C@@H]12,-7.27% (inactive),
COc1ccc([C@@H]2c3cc4c(cc3C[C@H](C)C2C)OCO4)cc1OC (some centres undefined),-1.8% (inactive),
C[C@H]1CCC2(OC1)O[C@H]1C[C@H]3[C@@H]4CC(=O)[C@]5(O)C[C@H](O)CC[C@@]5(C)[C@H]4CC[C@@]3(C)[C@H]1[C@H]2C (some centres undefined),-7.67% (inactive),
C/C1=C/[C@@H](C)[C@H](O)C/C=C/CC/C=C/C(=O)O[C@@H]1[C@H](C)C(=O)CCCC1CC(=O)NC(=O)C1,-5.53% (inactive),
